The text below walks through data of PubChem BioAssay.

Active and inactive are the calls of the source. Unless noted, the rule behind the calls is not given here.

Assay [1] is described as follows: resazurin metabolic signal in HepG2 cells – cell-based, resazurin fluorescence, 24 h, PK04 Diversity Set, profiling panel (AID 1172). Note: test concentration not given here. The note with it: HepG2 viability, higher = more signal.
Assay [2] in a line: budding yeast growth changes without added modifier – OD600, strain BY4716, 24 h, basal condition, primary screen (AID 1173). The note with it: S. cerevisiae BY4716 growth, OD600, 24 h; higher = more signal, called active from +8 up or from −8 down.
Assay [3] can be described thus: viability profiling in MM1S myeloma cells – cell-based, resazurin fluorescence, basal, 24 h, PK04 Diversity Set, profiling panel (AID 1174).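 Note: MM1S multiple myeloma cell line; test concentration not given here.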 The note with it: higher = more signal, called active from +8 up or from −8 down. Background: The colour change of resazurin is a common sign of viable cells or microbes.
Assay [4] addresses Dihydroorotate dehydrogenase (quinone), mitochondrial (Plasmodium falciparum (isolate 3D7)) (UniProt Q08210). The experiment in a line: inhibition of P. falciparum DHODH – biochemical, C-terminal His tag, absorbance 600 nm, primary screen (AID 1175).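 Note: recombinant parasite enzyme with a five histidine tag at its C terminus; test concentration not given here.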 The note with it: PfDHODH enzyme, DCIP absorbance 600 nm; higher = more signal, called active from +8 up or from −8 down.
Assay [5] in a line: inhibition of PAO1 biofilm formation – strain PAO1, LB-PBS medium, absorbance 600 nm, primary screen (AID 1176). Note: test concentration not given here. The note with it: P. aeruginosa PAO1 growth/biofilm, A600, 12 h; higher = more signal.
The nature of assay [6]: growth modulation of vineyard yeast isolate – strain RM11-1a, OD600, basal, 24 h, primary screen (AID 1177).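 Note: cultures grown under basal conditions with no added stressor; test concentration not given here.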 The note with it: S. cerevisiae RM11-1a growth, OD600, 24 h; higher = more signal, called active from +8 up or from −8 down.
Assay [7] can be described thus: growth of efflux-deficient E. coli DRC39 – strain DRC39, OD650, 24 h, E. coli filamentation inducers, primary screen (AID 1178).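 Note: growth measured as culture turbidity by optical density at 650 nm; test concentration not given here.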 The note with it: E. coli DRC39 acrAB, higher = more signal, called active from +8 up or from −8 down.
Assay [8] in a line: growth of efflux-deficient E. coli DRC39 – strain DRC39, OD650, 48 h, E. coli filamentation inducers, primary screen (AID 1179).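 Note: screen aims at cell division blockers that make cells filament.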 The note with it: E. coli DRC39 delta-acrAB growth, higher = more signal, called active from +8 up or from −8 down.
The nature of assay [9]: viability profiling in RPMI8226 myeloma cells – cell-based, resazurin fluorescence, basal, 24 h, PK04 Diversity Set, profiling panel (AID 1180).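 Note: RPMI8826 multiple myeloma cell line at 5000 cells per well; test concentration not given here.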 The note with it: higher = more signal.
Assay [10] has as its target E3 ubiquitin-protein ligase XIAP (Homo sapiens) (UniProt P98170). Nature of the assay: small molecules binding XIAP protein – biophysical, small-molecule microarray, fluorescence 635 nm, primary screen (AID 1181).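 Note: score merges 667 nm emission and signal to noise over triplicate slides.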 The following applies: higher = more signal.

E3 ubiquitin-protein ligase XIAP (Homo sapiens), sequence (P98170 whole entry, looked up): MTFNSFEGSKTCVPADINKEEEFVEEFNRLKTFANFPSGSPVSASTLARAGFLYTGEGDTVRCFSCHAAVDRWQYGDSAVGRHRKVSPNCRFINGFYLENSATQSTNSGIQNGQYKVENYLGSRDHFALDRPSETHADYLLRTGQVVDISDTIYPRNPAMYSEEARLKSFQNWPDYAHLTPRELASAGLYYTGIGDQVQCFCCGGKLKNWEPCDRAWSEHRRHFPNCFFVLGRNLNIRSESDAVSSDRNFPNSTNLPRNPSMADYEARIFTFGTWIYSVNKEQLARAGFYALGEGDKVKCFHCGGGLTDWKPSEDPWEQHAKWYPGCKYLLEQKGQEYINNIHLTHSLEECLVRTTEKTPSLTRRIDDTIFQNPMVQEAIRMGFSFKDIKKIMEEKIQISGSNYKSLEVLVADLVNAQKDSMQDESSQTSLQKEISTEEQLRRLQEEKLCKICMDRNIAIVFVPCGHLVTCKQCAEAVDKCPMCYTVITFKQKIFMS
Dihydroorotate dehydrogenase (quinone), mitochondrial (Plasmodium falciparum (isolate 3D7)), sequence (Q08210 whole entry, looked up): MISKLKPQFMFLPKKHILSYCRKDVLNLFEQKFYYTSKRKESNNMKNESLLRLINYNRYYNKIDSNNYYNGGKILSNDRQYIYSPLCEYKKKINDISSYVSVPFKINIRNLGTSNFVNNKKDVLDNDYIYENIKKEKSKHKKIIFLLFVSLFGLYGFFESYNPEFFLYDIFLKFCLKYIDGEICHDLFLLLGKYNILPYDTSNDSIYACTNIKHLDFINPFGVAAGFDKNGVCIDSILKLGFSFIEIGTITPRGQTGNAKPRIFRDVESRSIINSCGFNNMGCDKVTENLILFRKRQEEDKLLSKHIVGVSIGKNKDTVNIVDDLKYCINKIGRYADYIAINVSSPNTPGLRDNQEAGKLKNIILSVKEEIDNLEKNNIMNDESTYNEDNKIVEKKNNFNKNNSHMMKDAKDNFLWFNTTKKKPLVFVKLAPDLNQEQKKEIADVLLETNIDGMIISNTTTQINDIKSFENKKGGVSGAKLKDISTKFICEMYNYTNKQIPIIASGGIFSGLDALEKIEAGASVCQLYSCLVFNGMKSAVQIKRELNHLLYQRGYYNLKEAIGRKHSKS

Regarding `C[C@H]1Cc2c(COc3ccccc3)nc3c(c2CO1)CN(CCOc1ccccc1)CC3`, the z-score in assay [1] is -0.503; in assay [2], -3.09 (inactive); in assay [3] it was 0.598 (inactive); in [5] it was 1.69 (inactive); in assay [6], -0.466 (inactive); in assay [7] it was 1.52 (inactive). For the same molecule, the results for the z-score in assay [8] and in assay [9] were 0.996 (inactive) and 0.961, respectively. The composite z-score in assay [4] is -0.555 (inactive); in [10] it was -0.0767.

As for `CCCNC(=O)OC[C@H]1O[C@H](CCON=Cc2ccc(C(=O)N3[C@H](c4ccc(C)cc4)[C@@H](C)CC[C@H]3C(=O)OC)cc2)C=C[C@@H]1Oc1ccc(OC)cc1`, the z-score in assay [1] was -0.73; in [2] it was 1.85 (inactive); in [3], -0.686 (inactive); in assay [5] it was 0.511 (inactive); in [6] it was 0.729 (inactive); in [7] it was 0.567 (inactive). For the same molecule, the z-score in assay [8] is 0.353 (inactive); in assay [9], -0.203. Further, the composite z-score in [4] was 0.415 (inactive); in assay [10], 0.0623.

With `CC(CCC(=O)OC[C@H]1O[C@H](C#Cc2ccccc2)C=C[C@@H]1Oc1ccc(C)cc1)=NO[C@H](C)c1cn([C@H](CO)Cc2ccccc2)nn1`, the z-score in assay [1] was 0.151; in assay [2] it was 0.815 (inactive); in assay [3] it was -0.0044 (inactive); in assay [5], 0.463 (inactive); in [6], 1.78 (inactive); in assay [7] it was 0.348 (inactive). The z-score was -0.0348 (inactive) in assay [8] and 0.274 in assay [9]. For the same molecule, the composite z-score in [4] was 1.1 (inactive); in assay [10] it was 0.0191.

`CCN1C(=O)[C@H]2[C@H]3[C@H](O)[C@H](O)CC(=O)[C@@H]3CC[C@H]2C1=O`: the z-score was -0.309 in assay [1]; -0.553 (inactive) in assay [2]; -0.399 (inactive) in assay [3]; -0.72 (inactive) in [5]; -0.162 (inactive) in assay [6]; -0.307 (inactive) in [7]. Further, the z-score in assay [8] is -0.164 (inactive); in assay [9], -0.752. Also, the results for the composite z-score in assay [4] and in assay [10] were -0.308 (inactive) and 0.112, respectively.

Consider `COc1cccc([C@H]2Oc3ccc(OC)cc3C(=NO[C@@H]3O[C@H](COC(C)=O)[C@@H](OC(C)=O)[C@H](OC(C)=O)[C@H]3OC(C)=O)[C@@H]2O)c1`, for which the z-score was -0.34 in assay [1]; 0.387 (inactive) in [2]; -0.726 (inactive) in assay [3]; 0.347 (inactive) in assay [5]; -1.02 (inactive) in assay [6]; 0.416 (inactive) in assay [7]. The figures for the z-score in assay [8] and in assay [9] were -0.716 (inactive) and -0.158, respectively. In addition, the composite z-score in assay [4] was -0.582 (inactive); in assay [10] it was 0.02.

`O=C1[C@H]2[C@H]3[C@H](O)[C@H](O)CC(=NO[C@@H]4O[C@H](CO)[C@@H](O)[C@H](O)[C@H]4O)[C@H]3CC[C@H]2C(=O)N1c1cccc(Oc2ccccc2)c1`: the z-score in [1] is 0.648; in [2], 0.439 (inactive); in [3], -0.0137 (inactive); in [5], -0.708 (inactive); in assay [6] it was -0.929 (inactive); in assay [7] it was -0.0313 (inactive). Moreover, the figures for the z-score in assay [8] and in assay [9] were -0.49 (inactive) and 0.394, respectively. In addition, the composite z-score in assay [4] was 0.0087 (inactive); in [10] it was -0.0773.

Regarding `CO[C@H]1COC(=O)CC=C[C@@H](C)[C@H](OC)COC(=O)[C@@H]2CCCN2C(=O)CC=C[C@@H]1C`, the z-score was 0.251 in assay [1]; -1.87 (inactive) in assay [2]; 0.616 (inactive) in [3]; -0.638 (inactive) in assay [5]; -0.055 (inactive) in [6]; 0.601 (inactive) in assay [7]. In addition, the z-score is 0.53 (inactive) in [8] and 0.136 in assay [9]. Also, the composite z-score in assay [4] was 0.52 (inactive); in assay [10], 0.196.

As to `O=C(NN=C1C[C@@H](O)[C@@H](O)[C@@H]2[C@@H]3C(=O)N(C[C@@H]4CCCO4)C(=O)[C@@H]3CC[C@H]12)OCc1ccccc1`, the z-score in [1] is -0.136; in assay [2], 0.267 (inactive); in [3] it was -0.239 (inactive); in assay [5], -0.531 (inactive); in assay [6] it was -0.0555 (inactive); in assay [7], 0.593 (inactive). Moreover, the z-score was 0.191 (inactive) in assay [8] and 0.664 in assay [9]. The values for the composite z-score in assay [4] and in assay [10] were -0.02 (inactive) and 0.0451, respectively.

Regarding `CC(C)CON=C1C[C@@H](O)[C@@H](O)[C@@H]2[C@@H]3C(=O)N(C4CCCCC4)C(=O)[C@@H]3CC[C@@H]12`, the z-score in assay [1] was -0.577; in assay [2], -4.72 (inactive); in assay [3], 0.119 (inactive); in assay [5], -0.294 (inactive); in assay [6], 0.523 (inactive); in [7] it was -0.3 (inactive). Besides, the z-score was -1.17 (inactive) in [8] and -0.0596 in [9]. For the same molecule, the composite z-score in assay [4] is -0.508 (inactive); in assay [10] it was 0.0159.

In the case of `CCOC(=O)[C@H](Cc1ccccc1)NC(=O)CCC1CC(OC(=O)NCCc2ccc(F)cc2)CC2(CCCC(COC(=O)NCc3ccccc3)O2)O1` (stereo not given in full), the z-score in assay [1] was 0.567; in [2] it was -0.298 (inactive); in assay [3] it was 0.159 (inactive); in assay [5], 0.013 (inactive); in assay [6], 0.694 (inactive); in assay [7] it was 0.321 (inactive). The z-score in assay [8] is -0.158 (inactive); in assay [9] it was -0.0066. Also, the results for the composite z-score in [4] and in [10] were -0.447 (inactive) and -0.0525, respectively.

Take `COc1ccc(O[C@@H]2[C@H](O)CO[C@@H]2C=Cc2ccccc2)cc1`: the z-score was -0.489 in assay [1]; -2.44 (inactive) in assay [2]; 0.995 (inactive) in assay [3]; 0.815 (inactive) in assay [5]; -0.614 (inactive) in assay [6]; -1.16 (inactive) in [7]. Also, the values for the z-score in assay [8] and in [9] were -1.93 (inactive) and 0.54, respectively. Besides, the composite z-score in assay [4] was -3.01 (inactive); in [10] it was 0.0975.

Take `C#CCCCON=C1C[C@@H](O)[C@@H](O)[C@@H]2[C@@H]3C(=O)N(c4ccc(F)cc4F)C(=O)[C@@H]3CC[C@@H]12`: the z-score was 1.49 in assay [1]; -0.652 (inactive) in [2]; 0.225 (inactive) in [3]; -1.25 (inactive) in assay [5]; -1.07 (inactive) in assay [6]; -0.0313 (inactive) in [7]. Moreover, the z-score is -0.152 (inactive) in [8] and 0.33 in [9]. Besides, the composite z-score in [4] was -0.278 (inactive); in assay [10], -0.0786.
